Assay results: PubChem BioAssay
Values joined by “and” are separate entries in the source; they are usually repeats but may differ in a detail not shown here. Identical values can stand only once. Active and inactive are the calls of the source.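 How the source made its calls: active means inhibition above 50%; inactive means the rest.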

experiment: HepG2 cytotoxicity, primary screen, cytotoxicity control for P. falciparum antimalarial project, cell-based, ATP luminescence (AID 2303); conditions: HepG2 viability, 24-48 h, at 10 µM, stronger effect = higher value;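 further: 0% = DMSO wells and 100% = digitonin-killed cells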

Row | SMILES | inhibition
1 | COc1ccc2nc(C)cc(NN=Cc3ccccc3Cl)c2c1 | 0% (inactive)
2 | COc1ccccc1NC(=O)c1cc(C(=O)c2cc(Cl)ccc2O)cn(-c2ccccc2OC)c1=O | 9% (inactive)
3 | CCc1c(C)nc2nc(Cc3cccc(F)c3)nn2c1N1CCN(c2ccccn2)CC1 | -4% (inactive)
4 | COc1ccc(NC(=O)NC2CCN(CCCOc3ccnc4cc(Cl)ccc34)C2)cc1OC (stereo not given) | 6% (inactive)
5 | CN1CCCN(Cc2ccc(-c3cccc(NC(=O)c4ccc(F)cc4)c3)cc2)CC1 | 29% (inactive)
6 | Cc1cc(NCC2CCN(CC3CCCCC3)C2)nc(Nc2ccc(Br)cc2)n1 (stereo not given) | -2% (inactive)
7 | Cc1cccc2[nH]c(-c3ccc(-c4cccc(NC(=O)NCc5cccc(F)c5)c4)cc3)nc12 | 27% (inactive)
8 | CCOC(=O)C(C)(C)Oc1ccc(C(=C2CC(C)(C)CC(C)(C)C2)c2ccc(O)cc2)cc1 | -3% (inactive)
9 | CN(C)CCCN(C)C(=O)c1cc2cc(-c3ccccc3)ccc2n1S(=O)(=O)c1ccccc1 | 29% (inactive)
10 | CCN(CC)c1cc(C)c2cc(NC(=O)c3cc(=O)c4ccccc4o3)ccc2n1 | 14% (inactive)
11 | COc1ccc(Cl)cc1N1CCN(CCCNC(=O)c2ccc(-c3nc4cc5ccccc5cc4[nH]3)c(F)c2)CC1 | 12% (inactive)
12 | O=S(=O)(NCCN1CCCC1)c1cccc(-c2ccccc2CNC2Cc3ccccc3C2)c1 | 35% (inactive)
13 | CCCC(C)NC(=O)C(N)Cc1cccc(I)c1 (stereo not given) | 11% (inactive)
14 | CCCCCCCCNc1c2ccc(Cl)cc2nc2ccc(OC)cc12 | 11% (inactive)
15 | CN1CCC(C(=O)Nc2cccc(-c3ccc(-c4nc5ccc(C(F)(F)F)cc5[nH]4)s3)c2)CC1 | 29% (inactive)
16 | Cc1cc(NCCC(=O)NCCc2ccccc2)nc(NCCc2ccc(F)cc2)n1 | 0% (inactive)
17 | CCCC(C)Nc1nc(C)cc(N[C@@H](CC(C)C)C(=O)NCCOc2ccccc2)n1 (stereo not given in full) | 15% (inactive)
18 | CN(C)CCNC(=O)N1CCCN(c2ncnc3cc(-c4ccccc4)sc23)CC1 | 5% (inactive)
19 | CC(=O)Nc1cccc(C(=O)Nc2cccc(-c3cccc(-c4nc5ccccc5[nH]4)c3)c2)c1 | 41% (inactive)
20 | CC(CN(C)C)C(=O)Nc1ccc(-c2cccc(-c3nc4ccccc4[nH]3)c2)cc1 (stereo not given) | 68% (active)

Row | SMILES | inhibition
21 | O=C(/C=C/c1ccc(Cl)c(Cl)c1)NCCCCCN1CCC(NC(=O)Nc2ccccc2Cl)CC1 | 56% (active)
22 | CCc1cc2c(N)nc(N)nc2nc1-c1ccccc1 | 18% (inactive)
23 | CC(C)CNCc1cccc(-c2cccc(CNCCCN3CCN(C)CC3)c2)c1 | 5% (inactive)
24 | Clc1ccc2c(NCCNc3ccnc4cc(Cl)ccc34)ccnc2c1 | 6% (inactive)
25 | CC(C)(C)c1ccc(NC(=O)c2cccc(CN3CCCN(Cc4ccc(F)cc4)CC3)c2)cc1 | 35% (inactive)
26 | COc1ccc(CNCc2ccc(F)cc2)cc1-c1ccc(OC)c(S(=O)(=O)NCCN2CCCC2)c1 | 24% (inactive)
27 | NC1=NC(c2ccccc2)(c2ccccc2)C(=O)N1CC1CCC1 | 17% (inactive)
28 | O=C1C(c2ccccc2)=C(Nc2cc(Cl)cc(Cl)c2)c2ccccc21 | -4% (inactive)
29 | Cc1cc(C2CCN(CCCCNC(=O)c3ccc(NC(=O)c4ccc(Cl)cc4)cc3)CC2)c(C)cc1OCc1cccnc1 | 39% (inactive)
30 | C=C[C@H]1CN(CCCCCCC)CC[C@H]1CCN(C)c1ccnc2ccc(OC)cc12 | 22% (inactive)
31 | COc1ccc(CN(C)CCCSc2ccc(NC(=O)c3cccc4c(=O)cc(-c5ccccc5)[nH]c34)cc2)cc1OC | 15% (inactive)
32 | CC(=O)N1N=C(c2ccc(Cl)cc2)Sc2c1nc(C1CCCCC1)n2C(C)=O | 1% (inactive)
33 | OC(CNc1ccnc(Nc2cccc(Cl)c2)n1)c1cccc(C(F)(F)F)c1 (stereo not given) | 11% (inactive)
34 | CCc1cc(I)c2c(c1)C(NCCCNc1cc(=O)c3ccccc3[nH]1)CCN2 (stereo not given) | 19% (inactive)
35 | O=C1C(c2ccccc2)=C(Nc2ccc(Cl)cc2)c2ccccc21 | 5% (inactive)
36 | Cc1cc(CNCCCCCCCNCc2cccc([N+](=O)[O-])c2)ccc1O | 6% (inactive)
37 | Cc1[nH]c2cccc(F)c2c(=O)c1Cc1ccc(Cl)cc1 (tested in a mixture with another compound) | 7% (inactive) and 6% (inactive)
38 | COc1ccc2ncc(F)c(CCN3CCC(CNC(=O)C(=O)c4c[nH]c5ccccc45)CC3)c2n1 | 48% (inactive)
39 | O=C(Nc1ccc(Cn2ncc(N3CCCNCC3)c(Cl)c2=O)cc1)Nc1ccc(-c2ccccc2)cc1 | 12% (inactive) and 10% (inactive)
40 | CC(=O)N/N=C/[C@H](CCc1ccccc1)NC(=O)[C@H](CC(C)C)NC(=O)c1ccc(OCCN2CCOCC2)cc1 | 4% (inactive)
